Experimental data taken from PubChem BioAssay.
A number with no mark means an inactive call. The source made the active and inactive calls. No stated cut-off is given here; in the data, active means inhibition above about 36%; inactive means the rest.

These molecules were tested on transactivating tegument protein VP16 (Human herpesvirus 1) (assay: compounds suppressing VP16-driven luciferase signal – cell-based, luminescence, single concentration, counter-screen for SRC2 inhibitor project (AID 652007)). Settings: cell-based VP16 transactivation luciferase reporter, at 8.9 µM, active compounds read high.

SMILES | inhibition
Nc1nonc1C(=O)NCCNCc1cc(Br)ccc1OCc1ccc(F)cc1 | 1.07%
NC1=NC(=O)/C(=C\c2cccnc2)S1 | -14.6%
COc1ccc(-c2csc3ncnc(NCCO)c23)cc1 | 3.39%
Cc1cc(C2=NNC(=NC3CC3)SC2)c(C)n1-c1ccccc1 | 83.2% (active)
CCOc1cc(/C=C/C(=O)c2ccc3c(c2)OCCO3)ccc1OCC(=O)N(C)C | 2.55%
CCC/C(C#Cc1cc(OC)cc(OC)c1)=C1/c2ccccc2C(=O)N1c1ccccc1 | 3.37%
COc1ccc(-c2cc(C(=O)O)c(C)o2)cc1OC | -74%
CNc1ccc(N=Nc2cccc3ncccc23)cc1 | -76%
CC(=O)c1cccc(NC(=O)c2ccccc2N(C)S(=O)(=O)c2ccc(C)cc2)c1 | -5.87%
CN1CCN(/N=C/c2ccc(N(c3ccccc3)c3ccccc3)cc2)CC1 | 2.36%
CCCCCCCCN1C(=O)[C@H](CC(=O)NCCCC)C[C@@]2(C(=O)OCC)CCCC=C12 | -14%
Cc1c(NC(=O)COC(=O)C23CC4CC(CC(O)(C4)C2)C3)c(=O)n(-c2ccccc2)n1C | 2.86%
CCn1c(C2CCN(S(=O)(=O)c3ccc(OC)cc3)CC2)n[nH]c1=S | -1.12%
COCc1cc(N2CCN(C(=O)OC(C)(C)C)C[C@H]2C)ccc1N1CCS(=O)(=O)CC1 | 5.52%
CC(C)(C)n1nc(Cc2cccc3ccccc23)c2c(N)ncnc21 | 2.66%
CCOC(=O)C1CCN(S(=O)(=O)c2ccc(NC(=O)OC)cc2)CC1 | -1.65%
N#CCCN(C(=O)CCl)c1cccc(Cl)c1 | 28.7%
COc1ccccc1/C=C1\SC(=S)N(CCC(=O)NCCCn2ccnc2)C1=O | -0.06%
Cc1ccc2c(c1)N(C(C)C(=O)NCc1ccc3c(c1)OCO3)C(=O)CO2 (centres undefined) | -10.5%
COc1ccc(C(=O)NCCNc2nc3cc(C)cc(C)c3cc2C#N)c(OC)c1 | 3.31%
O=C(CCl)Nc1ccc(C(=O)NCC2COc3ccccc3O2)cc1 (centres undefined) | 71.2% (active)
Cc1ccc(NC(=O)C2CCN(S(=O)(=O)c3ccc(N4CCCC4=O)cc3)CC2)cc1Cl | 31%
Cc1ccc(Cn2ccc(=O)c(OCc3c(Cl)cccc3Cl)c2C)cc1 | 11.9%
CCC(C(=O)NCc1ccc(F)cc1)n1nc(C)n2c(cc3occc32)c1=O (centres undefined) | -13.4%
